# Experimental data published in PubChem BioAssay (Tox21).
# Inconclusive results are not listed. Activity calls are given as the source filed them. Calls come from the whole dose curve; as a rule, active = well fitted cell-killing curve with a large enough effect in the repeat runs; inconclusive = weak or mixed curves, or effect the other way; inactive = flat fitted curve, though single readings scatter.
# Assay: cAMP Responsive Elements (CRE) small molecule antagonists, cell-based qHTS assay: qHTS cell viability counter screen (AID 2060913); note: nearly all actives have a fitted effect of over 40% in size
# Settings: CRE-bla HEK293T viability, CellTiter-Glo luminescence, 5 h; series mostly up to 92.4 µM; viability change, negative = cytotoxic: at the top concentration
# Procedure, shortened: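 CRE-bla HEK293T cells were seeded in assay medium with 10% dialyzed FBS, incubated 18 hrs at 37 C, then exposed to compounds plus 0.25 uM final NKH477 for 3 hrs. Viability was read by CellTiter-Glo luminescence after 30 min, in the same wells.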
# % is set by controls: 0 for no effect and ±100 for the full control effect.
Structure (SMILES),"viability change, negative = cytotoxic",Potency
O=C1NC(=O)[C@@]2(CCOc3ccc(F)cc32)N1,-4.53% [at 42.5 µM] (inactive),–
CCOCCOCCOCCO,–,inactive
O=C(O)c1cc(Br)c(O)c(Br)c1,0.797% (inactive),–
CC(C)(C)C(=O)NCCCC(=O)O,-2.47% [at 42.5 µM] (inactive),–
CC(C)(O)c1ccccc1CC[C@@H](SCC1(CC(=O)O)CC1)c1cccc(/C=C/c2ccc3ccc(Cl)cc3n2)c1,2.55% [at 42.5 µM] (inactive),–
CCCCc1ccc2cccc(S(=O)(=O)O)c2c1,0.396% (inactive),–
N#Cc1c(F)cccc1F,-3.11% (inactive),–
O=C(O)C[C@H](NC(=O)OCc1ccccc1)C(=O)O,1.49% (inactive),–
COc1cc(C(=O)NC2CCCNC2)cc(OC)c1OC (centres undefined),1.12% [at 42.5 µM] (inactive),–
O=C(O)CCCCCCCCC(=O)O,–,inactive
O=C1CCC(=O)O1,-6.39% (inactive),–
CNC(=S)NN,-8.5% (inactive),–
C[C@@H]1CC(=O)NN=C1c1ccc(NN=C(C#N)C#N)cc1,–,inactive
CCOC(=O)NCCC[Si](OCC)(OCC)OCC,-0.154% (inactive),–
O=C(Cl)c1cccc([N+](=O)[O-])c1,4.88% (inactive),–
NCCOCCO,–,inactive
COC(=O)CCCC(=O)O,1.02% (inactive),–
CNNCc1ccc(C(=O)NC(C)C)cc1,–,inactive
C=CC(C)(O)CC/C=C(/C)CCC=C(C)C (centres undefined),-15.6% (inactive),–

# Assay: cAMP Responsive Elements (CRE) small molecule agonists, cell-based qHTS assay: qHTS cell viability counter screen (AID 2060914); note: nearly all actives have a fitted effect of over 50% in size
# Settings: CRE-bla HEK293T viability, CellTiter-Glo luminescence, 5 h; series mostly up to 92.4 µM; activity change, negative = cytotoxicity: at the top concentration
# Procedure, shortened: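 Luminescence read-out (CellTiter-Glo, 30 min RT) of ATP-based viability in CRE-bla HEK 293T cells, run in the same wells as the β-lactamase reporter assay after 3 h compound treatment at 37 °C.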
Structure (SMILES),"activity change, negative = cytotoxicity",Potency
CCCCC1CCCCC(=O)O1 (centres undefined),6.85% (inactive),–
CC[C@H](NC(=O)c1cc(F)ccc1NS(=O)(=O)c1cccc2cccnc12)c1ccccc1,13.3% (inactive),–
CCOc1ccc2nc(N)sc2c1,-0.0969% (inactive),–
ClCCOCCOCCCl,-5.1% (inactive),–
CC[C@H]1OC(=O)[C@H](C)[C@@H](O[C@H]2C[C@@](C)(OC)[C@@H](O)[C@H](C)O2)[C@H](C)[C@@H](O[C@@H]2O[C@H](C)C[C@H](N(C)C)[C@H]2O)[C@](C)(OC)C[C@@H](C)C(=O)[C@H](C)[C@@H](O)[C@]1(C)O,-8.86% (inactive),–
O=C(O[C@@H]1Cc2c(O)cc(O)cc2O[C@@H]1c1cc(O)c(O)c(O)c1)c1cc(O)c(O)c(O)c1,–,inactive
Brc1cc2ccccc2c2ccccc12,2.69% (inactive),–
c1ccc2cc3ccccc3cc2c1,–,inactive
Nc1ccc2c3c(cccc13)-c1ccccc1-2,-17% (inactive),–
O=c1[nH]cnc2[nH]ncc12,–,inactive
CC1COC(=O)O1 (centres undefined),–,inactive
CC[C@H](NC(C)C)[C@H](O)c1ccc(O)c2[nH]c(=O)ccc12,-21.1% [at 42.5 µM] (inactive),–
ONc1ccccc1,-20.7% (inactive),–
CC(C)=CCC/C(C)=C/C(=O)O,0.986% (inactive),–
CCOC(=O)C1=NN(c2ccc(Cl)cc2Cl)C(C)(C(=O)OCC)C1 (centres undefined),-10.8% (inactive),–
O=Cc1c(Cl)cccc1Cl,6.93% (inactive),–
CCCCOCCOCCOCCOCCO,1.32% (inactive),–
COc1ccc(CCN(C)CCCN2CCc3cc(OC)c(OC)cc3CC2=O)cc1OC,-0.313% [at 42.5 µM] (inactive),–
OCC(CO)(CO)CO,–,inactive
CC(NC(CCc1ccccc1)C(=O)O)C(=O)N1C(=O)N(C)CC1C(=O)O (centres undefined),-0.296% [at 42.5 µM] (inactive),–

Structure (SMILES),"activity change, negative = cytotoxicity",Potency
Cc1nc2n(c(=O)c1CCN1CCC(c3noc4cc(F)ccc34)CC1)CCCC2,8.95% [at 42.5 µM] (inactive),–
O=C1NC(=O)[C@@]2(CCOc3ccc(F)cc32)N1,-22.9% [at 42.5 µM] (inactive),–
CCOCCOCCOCCO,–,inactive
O=C(O)c1cc(Br)c(O)c(Br)c1,7.63% (inactive),–
CC(C)(C)C(=O)NCCCC(=O)O,10.2% [at 42.5 µM] (inactive),–
CC(C)(O)c1ccccc1CC[C@@H](SCC1(CC(=O)O)CC1)c1cccc(/C=C/c2ccc3ccc(Cl)cc3n2)c1,14.2% [at 42.5 µM] (inactive),–
CCCCc1ccc2cccc(S(=O)(=O)O)c2c1,10.4% (inactive),–
N#Cc1c(F)cccc1F,-1.12% (inactive),–
O=C(O)C[C@H](NC(=O)OCc1ccccc1)C(=O)O,-3.11% (inactive),–
COc1cc(C(=O)NC2CCCNC2)cc(OC)c1OC (centres undefined),1.01% [at 42.5 µM] (inactive),–
O=C(O)CCCCCCCCC(=O)O,–,inactive
O=C1CCC(=O)O1,-16.4% (inactive),–
CNC(=S)NN,-0.585% (inactive),–
C[C@@H]1CC(=O)NN=C1c1ccc(NN=C(C#N)C#N)cc1,–,inactive
CCOC(=O)NCCC[Si](OCC)(OCC)OCC,-6.43% (inactive),–
O=C(Cl)c1cccc([N+](=O)[O-])c1,0.618% (inactive),–
NCCOCCO,–,inactive
COC(=O)CCCC(=O)O,-5.05% (inactive),–
CNNCc1ccc(C(=O)NC(C)C)cc1,–,inactive
C=CC(C)(O)CC/C=C(/C)CCC=C(C)C (centres undefined),5.29% (inactive),–
